Assay results reported in PubChem BioAssay AID1159580 (chemical genetic matrix, 2015).
Values joined by “and” are separate entries in the source; they are usually repeats but may differ in a detail not shown here. Identical values can stand only once. Hit rate of the full screen: of about 5,500 compounds, about 2,000 (36%) were called active. About 18% were inconclusive and are not listed. Rule as the data show it: active = normalized growth mostly below about 0.91 (no sharp cut-off); inconclusive = no clear call, values can overlap the other calls; inactive = mostly above about 0.92. This is one part of the list.

Experiment: chemical genetic growth profiling, strain panel (AID 1159580);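 also: tested at 20 µM; growth read once vehicle control cultures reached saturation at 30 °C; 1 = growth at the plate median or of vehicle wells; lower values mean less growth of the strain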
Settings: S. cerevisiae deletion strains, growth OD

Measured: normalized growth

Nc1ncn([C@@H]2O[C@H](CO)[C@@H](O)[C@H]2O)c(=O)n1
inactive: locus YAL021C, strain ccr4, stronger effect = lower value 1.01 | locus YAL026C, strain drs2, stronger effect = lower value 0.998 | locus YAL030W, strain snc1, stronger effect = lower value 0.996 | locus YBL061C, strain skt5, stronger effect = lower value 0.987 | locus YBR009C, strain hhf1, stronger effect = lower value 0.992 | locus YBR021W, strain FUR4, stronger effect = lower value 0.999 | locus YBR023C, strain chs3, stronger effect = lower value 1 | locus YBR171W, strain sec66, stronger effect = lower value 0.962 | locus YBR229C, strain ROT2, stronger effect = lower value 1.01 | locus YBR231C, strain swc5, stronger effect = lower value 0.973 | locus YBR279W, strain paf1, stronger effect = lower value 0.995 | locus YCL011C, strain gbp2, stronger effect = lower value 1.01 | locus YCL016C, strain dcc1, stronger effect = lower value 0.987 | locus YCL029C, strain bik1, stronger effect = lower value 1 | locus YCL061C, strain MRC1, stronger effect = lower value 0.989 | locus YCL069W, strain vba3, stronger effect = lower value 0.979 | locus YCR088W, strain abp1, stronger effect = lower value 0.996 | locus YDL005C, strain med2, stronger effect = lower value 0.972 | locus YDL035C, strain GPR1, stronger effect = lower value 1.02 | locus YDL040C, strain nat1, stronger effect = lower value 0.981 | locus YDL074C, strain BRE1, stronger effect = lower value 1.03 | locus YDL101C, strain DUN1, stronger effect = lower value 1.01 | locus YDL134C, strain PPH21, stronger effect = lower value 1.01 | locus YDL185W, strain tfp1, stronger effect = lower value 0.99 | locus YDL192W, strain arf1, stronger effect = lower value 0.994 | locus YDR001C, strain nth1, stronger effect = lower value 0.984 | locus YDR069C, strain doa4, stronger effect = lower value 0.976 | locus YDR101C, strain arx1, stronger effect = lower value 0.996 | locus YDR137W, strain rgp1, stronger effect = lower value 1 | locus YDR159W, strain sac3, stronger effect = lower value 1 | locus YDR162C, strain NBP2, stronger effect = lower value 1.01 | locus YDR195W, strain ref2 0.91 | locus YDR297W, strain sur2, stronger effect = lower value 0.993 | locus YDR318W, strain mcm21, stronger effect = lower value 0.999 | locus YDR334W, strain swr1, stronger effect = lower value 0.989 | locus YDR335W, strain msn5, stronger effect = lower value 0.98 | locus YDR388W, stronger effect = lower value 0.997 | locus YDR392W, strain spt3, stronger effect = lower value 1.02 | locus YDR502C, strain sam2, stronger effect = lower value 1.01 | locus YEL003W, strain gim4, stronger effect = lower value 0.982 | locus YEL037C, strain rad23, stronger effect = lower value 0.992 | locus YEL061C, strain CIN8 (second series), stronger effect = lower value 0.986 | locus YEL061C, strain CIN8, stronger effect = lower value 1.01 | locus YER015W, strain faa2, stronger effect = lower value 0.99 | locus YER016W, strain bim1, stronger effect = lower value 1.01 | locus YER110C, stronger effect = lower value 1.01 | locus YER111C, strain swi4, stronger effect = lower value 0.959 | locus YER155C, strain BEM2 (second series), stronger effect = lower value 0.978 | locus YER155C, strain BEM2, stronger effect = lower value 1.01 | locus YER167W, strain BCK2, stronger effect = lower value 0.996 | locus YFR010W, strain ubp6, stronger effect = lower value 0.983 | locus YGL078C, strain dbp3, stronger effect = lower value 0.992 | locus YGL086W, strain mad1, stronger effect = lower value 1 | locus YGL167C, strain pmr1, stronger effect = lower value 0.987 | locus YGL173C, strain kem1, stronger effect = lower value 0.971 | locus YGL227W, strain vid30, stronger effect = lower value 0.983 | locus YGL240W, strain doc1, stronger effect = lower value 0.951 | locus YGL248W, strain PDE1, stronger effect = lower value 1.02 | locus YGL253W, strain hxk2, stronger effect = lower value 0.989 | locus YGR078C, strain PAC10, stronger effect = lower value 1.03 | locus YGR135W, strain pre9, stronger effect = lower value 0.99 | locus YGR229C, strain SMI1, stronger effect = lower value 1.02 | locus YGR252W, strain gcn5, stronger effect = lower value 0.962 | locus YHR013C, strain ard1, stronger effect = lower value 0.979 | locus YHR027C, strain rpn1, stronger effect = lower value 0.994 | locus YHR030C, strain SLT2, stronger effect = lower value 1.01 and 0.98 | locus YHR079C, strain IRE1 (second series), stronger effect = lower value 0.989 | locus YHR079C, strain IRE1, stronger effect = lower value 0.997 | locus YHR094C, strain hxt1, stronger effect = lower value 0.987 | locus YHR129C, strain ARP1, stronger effect = lower value 1.01 | locus YHR142W, strain chs7, stronger effect = lower value 0.974 | locus YHR200W, strain rpn10, stronger effect = lower value 0.993 | locus YIL066C, strain RNR3, stronger effect = lower value 1.02 | locus YIL073C, strain SPO22, stronger effect = lower value 0.973 | locus YIL125W, strain kgd1, stronger effect = lower value 0.997 | locus YIR030C, strain dcg1, stronger effect = lower value 1 | locus YJL092W, strain hpr5, stronger effect = lower value 0.984 | locus YJL095W, strain BCK1 (second series), stronger effect = lower value 0.972 | locus YJL095W, strain BCK1, stronger effect = lower value 1.03 and 0.98 | locus YJL115W, strain asf1, stronger effect = lower value 0.97 | locus YJL129C, strain trk1, stronger effect = lower value 0.966 | locus YJL134W, strain LCB3, stronger effect = lower value 1 | locus YJL154C, strain vps35, stronger effect = lower value 0.981 | locus YJL164C, strain tpk1, stronger effect = lower value 0.996 | locus YJL166W, strain qcr8, stronger effect = lower value 0.973 | locus YJL168C, strain set2, stronger effect = lower value 0.995 | locus YJL187C, strain SWE1 (second series), stronger effect = lower value 1.03 | locus YJL187C, strain SWE1, stronger effect = lower value 0.983 | locus YJR043C, strain POL32, stronger effect = lower value 1.01
